The record followed here is PubChem BioAssay (NCI).

About 83,000 compounds went through this panel and 20% of them were active in at least one assay; those are over-represented in the sample as a whole.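 Step 1: grow cells in 96-well plates. Step 2: add test compound at a single concentration. Step 3: incubate 48 h. Step 4: record percent growth.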 Unmarked numbers belong to inactive results. The source made the active and inactive calls. How the source made its calls: active means growth percent below 10; inactive means the rest.

Test systems include DU-145 prostate; K-562 leukemia; MALME-3M melanoma; MDA-MB-231 breast; RXF 393 renal; SF-268 CNS; SF-295 CNS; SF-539 CNS; UACC-257 melanoma; M14 melanoma; HCT-15 colon; SNB-75 CNS; SNB-19 CNS; U251 CNS; PC-3 prostate; SK-MEL-5 melanoma; UACC-62 melanoma; LOX IMVI melanoma; SK-MEL-28 melanoma; HT29 colon.
What all share (assay): NCI-60 one-dose screen, 48 h (100 = growth as untreated, 0 = no growth, -100 = all killed)
Holding throughout (conditions): 10 µM unless noted

Turning to `c1ccc2c(c1)nc(CN1CCOCC1)n1cc(N3CCCC3)nc21`, the growth in the test with DU-145 prostate was 106%; in the test with K-562 leukemia, 67.8%; in the test on MALME-3M melanoma, 96.9%; with MDA-MB-231 breast it was 104%; in the test with RXF 393 renal, 95%; in the test on SF-268 CNS, 110%. Moreover, the growth in the test with SF-295 CNS is 112%; with SF-539 CNS it was 91.5%; in the test with UACC-257 melanoma, 99.1%; in the test with M14 melanoma, 107%; in the test with HCT-15 colon, 97.3%; with SNB-75 CNS it was 89.7%. Moreover, the growth in the test with SNB-19 CNS is 102%; with U251 CNS, 102%; with PC-3 prostate, 82.1%; with SK-MEL-5 melanoma, 98%; in the test on UACC-62 melanoma it was 100%; in the test on LOX IMVI melanoma, 102%. Moreover, in the test with SK-MEL-28 melanoma, the growth is 118%.

For the molecule `Cc1ccc(CCC(=O)Nc2ncc(Cc3cc(Cl)ccc3Cl)s2)o1`, the growth is 13.8% with DU-145 prostate; 9.78% (active) in the test on K-562 leukemia; 41.5% with MALME-3M melanoma; 12.4% in the test with MDA-MB-231 breast; -8.55% (active) in the test on RXF 393 renal; 57.6% with SF-268 CNS. The growth is 7.41% (active) in the test on SF-295 CNS; -16.4% (active) in the test with SF-539 CNS; 66.9% in the test with UACC-257 melanoma; 6.18% (active) in the test with M14 melanoma; 12.5% with HCT-15 colon; -1.75% (active) with SNB-75 CNS. The growth in the test on SNB-19 CNS was 21.7%; with U251 CNS, 18%; with PC-3 prostate it was 23.6%; in the test with SK-MEL-5 melanoma it was 7.9% (active); in the test with UACC-62 melanoma it was 21.2%; with LOX IMVI melanoma, 13.3%. Further, the growth in the test with SK-MEL-28 melanoma is 55.7%.

Regarding `Cn1cc(-c2csc(-c3ccccc3)n2)c2cccnc21`, the growth is -61.4% [100 µM] (active) in the test with DU-145 prostate; 1.43% [100 µM] (active) with K-562 leukemia; -44.2% [100 µM] (active) in the test with MALME-3M melanoma; -42.7% [100 µM] (active) in the test on MDA-MB-231 breast; -37.4% [100 µM] (active) in the test on RXF 393 renal; -18.3% [100 µM] (active) in the test with SF-268 CNS. Also, the growth with SF-295 CNS is -47.2% [100 µM] (active); in the test with SF-539 CNS, -71% [100 µM] (active); in the test with UACC-257 melanoma it was -27.7% [100 µM] (active); with M14 melanoma, -76.6% [100 µM] (active); with HCT-15 colon it was -40.3% [100 µM] (active); with SNB-75 CNS, -15.9% [100 µM] (active). The growth was -50.2% [100 µM] (active) in the test on SNB-19 CNS; -33.8% [100 µM] (active) in the test on U251 CNS; -16.9% [100 µM] (active) with PC-3 prostate; -83.2% [100 µM] (active) in the test with SK-MEL-5 melanoma; -62.7% [100 µM] (active) in the test on UACC-62 melanoma; -54.3% [100 µM] (active) in the test with LOX IMVI melanoma. Besides, the growth with SK-MEL-28 melanoma was -57.4% [100 µM] (active).

With `C=C1C(=O)O[C@H]2[C@H]1CC/C(COC(=O)C(=O)c1c[nH]c3ccc(OC)cc13)=C\CC[C@@]1(C)O[C@@H]21`, the growth in the test on DU-145 prostate is -89.8% (active); with K-562 leukemia, -7.42% (active); in the test with MALME-3M melanoma, -71.4% (active); in the test on MDA-MB-231 breast, -64.8% (active); in the test on RXF 393 renal it was -93.1% (active); with SF-268 CNS, -53.2% (active). Further, the growth in the test on SF-295 CNS is 33.1%; in the test on SF-539 CNS it was -97.4% (active); with UACC-257 melanoma it was -93.9% (active); in the test with M14 melanoma, -79.1% (active); in the test with HCT-15 colon, -49.8% (active); in the test on SNB-75 CNS, -88.4% (active). The growth in the test on SNB-19 CNS was -17.6% (active); with U251 CNS, -97.8% (active); in the test with PC-3 prostate, -70% (active); in the test on SK-MEL-5 melanoma it was -96.6% (active); in the test with UACC-62 melanoma, -76.6% (active); in the test on LOX IMVI melanoma it was -77.4% (active). Also, the growth in the test on SK-MEL-28 melanoma was -75.3% (active).

Consider `C=C(C)[C@@H]1CC[C@]2(C)[C@H](CC=C3[C@@H]4CC(C)(C)CC[C@]4(C(N)=O)CC[C@]32C)[C@@]1(C)CCC#N`, for which the growth in the test with DU-145 prostate is 42.1%; in the test on K-562 leukemia it was 15.9%; with MALME-3M melanoma it was 10.4%; with MDA-MB-231 breast, 38.6%; in the test on RXF 393 renal, 2.74% (active); in the test with SF-268 CNS, 45.6%. The growth with SF-295 CNS was 38.5%; in the test with SF-539 CNS, 35.7%; in the test on UACC-257 melanoma, 17.5%; with M14 melanoma, 44.7%; in the test with HCT-15 colon, 14.8%; in the test on SNB-75 CNS, 29.3%. For the same molecule, the growth in the test with SNB-19 CNS is 47.7%; in the test on U251 CNS it was 30.6%; with PC-3 prostate, -0.165% (active); in the test with SK-MEL-5 melanoma it was -2.59% (active); in the test with UACC-62 melanoma, 15.7%; in the test with LOX IMVI melanoma, 36.9%. Also, the growth in the test on SK-MEL-28 melanoma is 45.8%.

`Cc1ccc(N(C(=O)CCc2c[nH]c3ccccc23)[C@H](C(=O)Nc2ccc(Cl)cc2)c2cccc([N+](=O)[O-])c2)cc1`: the growth was 81.6% in the test with DU-145 prostate; 37.8% in the test on K-562 leukemia; 99% with MALME-3M melanoma; 75.4% in the test with MDA-MB-231 breast; 95.7% in the test on RXF 393 renal; 70.7% in the test with SF-268 CNS. Further, the growth with SF-295 CNS is 105%; in the test on SF-539 CNS, 89.7%; in the test on UACC-257 melanoma it was 90.1%; in the test on M14 melanoma, 78.4%; with HCT-15 colon, 70.7%; with SNB-75 CNS it was 84.1%. In addition, the growth with SNB-19 CNS is 92.2%; in the test on U251 CNS, 78%; in the test on PC-3 prostate, 62.2%; with SK-MEL-5 melanoma it was 75.9%; with UACC-62 melanoma, 33.7%; with LOX IMVI melanoma, 45.1%. Moreover, the growth with SK-MEL-28 melanoma was 114%.

In the case of `COC(=O)c1c2c(c(C)[n+]([O-])c1C)C(=O)C(NCc1ccc(F)c(Cl)c1)=CC2=O`, the growth in the test on DU-145 prostate was 36.2%; with K-562 leukemia, 5.87% (active); in the test with MALME-3M melanoma, -93.5% (active); in the test on MDA-MB-231 breast it was 2.68% (active); in the test with RXF 393 renal, 36.2%; with SF-268 CNS, 9.33% (active). For the same molecule, the growth in the test on SF-295 CNS is 39%; in the test with SF-539 CNS it was 3.31% (active); with UACC-257 melanoma, -69.3% (active); in the test with M14 melanoma, -19.6% (active); in the test on HCT-15 colon, 8.29% (active); with HT29 colon, 5% (active). Further, the growth in the test on SNB-19 CNS was 7.17% (active); in the test on U251 CNS it was -20.4% (active); with PC-3 prostate, 5.89% (active); in the test on UACC-62 melanoma it was -42% (active); in the test with LOX IMVI melanoma, 9.57% (active); with SK-MEL-28 melanoma, 57.9%.

For the molecule `CC/C=C/C/C=C/C/C=C/C/C=C/C/C=C/C/C=C/CCC(=O)Nc1ccn([C@@H]2O[C@H](CO)[C@@H](O)C2(F)F)c(=O)n1`, the growth with DU-145 prostate was 13.8%; with K-562 leukemia, 38.4%; in the test on MALME-3M melanoma, 64.3%; in the test on MDA-MB-231 breast it was 54.9%; with RXF 393 renal, 24.9%; with SF-268 CNS it was 19.1%. For the same molecule, the growth in the test on SF-295 CNS was 16.2%; in the test with SF-539 CNS it was 7.06% (active); with UACC-257 melanoma it was 48.2%; with M14 melanoma it was -22.7% (active); in the test with HCT-15 colon, 41.7%; with SNB-75 CNS, 37.4%. For the same molecule, the growth with SNB-19 CNS was 7.11% (active); with U251 CNS it was 22.4%; with PC-3 prostate, 41%; with SK-MEL-5 melanoma it was 31.3%; in the test with UACC-62 melanoma, -12.3% (active); in the test with LOX IMVI melanoma, -49.9% (active). The growth in the test on SK-MEL-28 melanoma was 74.9%.
